# This is a sample that favours compounds with a hit; in the whole collection about 8% have one here.
# SW480 rereplic: induces DNA re-replication in SW480 colon adenocarcinoma cells. SW480 DNA re-replication, Hoechst DNA content imaging, 48 h. Potency, µM (titrated, usually from 46.1 µM), without a hit: top-dose re-replication activation, most hits filed as activators. 340,000 tested, 1.8% active. AID 624297; further: % of control where 0% means no effect; nearly all actives have a fitted effect of over 55% in size
#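 Hoechst fluorescence of nuclei (405 nm excitation, 500-530 nm emission) measured by plate-scanning imager after 48 hr compound exposure at 37 C; re-replication scored as increased number of nuclei with elevated intensity.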
# HT1080 IDH1KD tx: toxicity to HT-1080 IDH1 knockdown cells (counter line) | HT-1080 IDH1 knockdown viability, ATP luminescence, 48 h | 360,000 tested, 2% active | AID 686971 | Potency, µM (titrated, usually from 46.1 µM), inactives show top-dose activity, negative = toxicity, most hits filed as cytotoxic;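 further: 0% = DMSO wells and -100% = cell-free medium wells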
#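 Viability of IDH1-knockdown HT-1080 fibrosarcoma cells was assessed by CellTiter-Glo after 48 h at 37 °C with titrated compound; concentration-effect curves were classified by fit quality and response size.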
# KB-V1 cytotox: KB-V1 MDR subline cytotoxicity; KB-V1 MDR cells viability, CellTiter-Glo, 72 h; Potency, µM (series often up to 46.1 µM), actives largely listed as cytotoxic; 400,000 tested, 3.4% active; AID 1347076; further: on the % scale 0 is the no-effect control and ±100 the full control effect; nearly all actives have a fitted effect of over 60% in size
#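 Compound-treated KB-V1 multidrug-resistant cells, 72 h, 37 degrees C; viability by CellTiter-Glo. Fitted qHTS curves give the values.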
# MCF10A rereplic: induces DNA re-replication in MCF 10a normal breast cells; 350,000 tested, 2.9% active; AID 624296; Potency, µM (top dose mostly 46.1 µM), inactives show at the top dose activity, positive = re-replication, hits mostly activators; MCF 10A DNA re-replication, Hoechst nuclear intensity, 48 h; further: % of control where 0% means no effect; nearly all actives have a fitted effect of over 50% in size
# HT1080NT lethal: kills 2HG-producing HT-1080-NT fibrosarcoma cells; HT-1080-NT fibrosarcoma viability, CellTiter-Glo ATP luminescence, 48 h; Potency, µM (doses to about 46.1 µM), for inactives: top-dose activity, negative = less viability, most hits filed as cytotoxic; 360,000 tested, 1.6% active; AID 686970;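 further: NT is the 2HG producing partner of a matched IDH1 knockdown line; 0% = DMSO-treated cells and -100% = media-only wells without cells; nearly all actives have a fitted effect of over 55% in size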
#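 Toxicity toward the 2HG-producing NT line was scored as %Activity, normalised to DMSO and no-cell wells, from CellTiter-Glo luminescence after 48 hours' treatment.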
# KB-3-1 cytotox: kills parental KB-3-1 adenocarcinoma cells. Potency, µM (doses to about 46.1 µM), most hits filed as cytotoxic. 400,000 tested, 1.4% active. KB-3-1 viability, CellTiter-Glo ATP luminescence, 72 h. AID 1347075; further: on the % scale 0 is the no-effect control and ±100 the full control effect; nearly all actives have a fitted effect of over 60% in size
#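 Parental KB-3-1 adenocarcinoma cells in phenol-red-free DMEM with 10% FBS were pin-treated with compounds at several concentrations, incubated 72 h at 37 °C, and viability read by CellTiter-Glo luminescence; concentration-effect curves were fitted after normalization.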
# * marks the source's active call; other numbers are inactive results; i = inactive; ? = inconclusive; . = not tested or not shown; [ ] = dose if it differs, or a comment. The call rests on the fitted dose curve; in most records, active means well fitted curve in the direction sought with a large enough effect; inconclusive means small, poorly fitted or top-dose-only effect, or another doubt; inactive means no such curve, though single readings can be large; an effect the other way counts as inactive or inconclusive. Potency means the concentration at half of the fitted maximal effect.
SMILES,SW480 rereplic,HT1080 IDH1KD tx,KB-V1 cytotox,MCF10A rereplic,HT1080NT lethal,KB-3-1 cytotox
Cc1c(O)nc(SCC(=O)Nc2nccs2)n(-c2ccccc2F)c1=O,1.1%,4.5%,.,-0.2%,2.8%,.
CCN(CC)c1ccc(-c2nn3c(-c4ccccc4OC)nnc3s2)cc1,1.3µM*,?,1.46µM*,?,1.03µM*,0.82µM*
CCOc1ccc(N2C(=O)c3ccc(C(=O)OCc4c(C)noc4C)cc3C2=O)cc1,-7.6%,9.9%,i,-0.3%,10.8%,i
Cc1nc(-c2ccccc2)sc1-c1ccc(SCC(=O)NCc2ccccc2Cl)nn1,.,.,i,.,.,i
Nc1c(N(CCC2=CCCCC2)C(=O)Cc2ccc(F)cc2)c(=O)[nH]c(=O)n1Cc1ccccc1,?,-7.1%,i,14.0%,-3.6%,i
c1ccc2c(N3CCCCC3)nc(N3CCOCC3)nc2c1,11.8%,-1.6%,i,0.3%,21.5%,i
CN(Cc1ccc(Cl)cc1Cl)C(=O)CNC(=O)c1ccco1,-22.3%,8.3%,i,-3.9%,26.3%,i
c1ccc(COn2nnc3ccccc32)c(COn2nnc3ccccc32)c1,-6.8%,-2.5%,16.4µM*,?,-4.6%,i
COc1ccc(-c2nn3c(-c4ccccc4)nnc3s2)cc1,-6.0%,-22.3%,?,?,-19.4%,?
Cc1ccc(C(=O)Nc2cccc([N+](=O)[O-])c2)cc1S(=O)(=O)Nc1ccc(NC(=O)c2ccccc2)cc1,4.0%,-2.0%,i,4.7%,-1.4%,i
NC(=O)c1ccc(Nc2nc(C(N)c3ccccc3Cl)cs2)cc1 (stereo not drawn),.,0.0%,i,.,-5.9%,i
O=[N+]([O-])c1cc(S(=O)(=O)N2CCCC2)ccc1OCc1ccccc1,-4.9%,1.1%,?,12.5%,7.8%,i
Cc1cc(F)ccc1S(=O)(=O)N1CCCCC1CCNC(=O)C(=O)NCCN1CCOCC1 (stereo not drawn),-7.4%,-1.0%,16.4µM*,-3.1%,6.1%,i
COCCCNC(=S)NNC(=O)c1cc(-c2cccnc2)nc2ccccc12,-2.5%,17.3%,.,-1.1%,7.9%,.
COc1ccc(C(=O)N/N=C/c2ccc(SC)cc2)cc1,5.17µM*,14.7%,i,6.3%,12.6%,i
COc1ccccc1CCNC(=O)C(=O)NCC1CCCN1S(=O)(=O)c1ccccc1 (stereo not drawn),?,?,20.6µM*,?,?,i
Cc1ccc(C(C)NC(=O)CSc2ccc(S(=O)(=O)N3CCOCC3)cn2)cc1C (stereo not drawn),3.0%,-3.9%,18.4µM*,13.8%,-2.4%,i
COc1ccccc1OCC(=O)N(Cc1nc(-c2ccccc2)no1)C1CCCCC1,10.6%,-23.6%,16.4µM*,15.7%,-25.0%,?
COCCOC(=O)N/C=C\c1nc2ccccc2c(=O)[nH]1,16.4µM*,?,i,?,?,?
COc1ccc(OC)c(/C=N/NC(=O)c2[nH]nc3c2CCc2ccccc2-3)c1,?,-8.2%,i,23.1µM*,-9.8%,i
NC(=O)c1nn(-c2ccccc2)nc1NC(=O)Cn1nnc(-c2ccccc2)n1,.,-14.4%,i,-1.7%,?,i
Cc1cccc(-c2nsc(SCC(=O)NCc3ccc4c(c3)OCO4)n2)c1,-2.1%,-0.4%,i,0.1%,-10.9%,i
O=C(Nc1nnc(-c2ccc(F)cc2)o1)c1ccc(S(=O)(=O)N2CCOCC2)cc1,10.3µM*,?,?,8.1%,-14.9%,4.11µM*
COc1ccc(C(=O)NC2CCCc3c2cnn3-c2cccc(C)c2C)o1 (stereo not drawn),-4.5%,?,?,?,20.6µM*,?
COc1ccccc1N1CCN(CCCCCCOc2ccc(F)cc2)CC1,?,4.3%,3.66µM*,?,-15.5%,?
SMILES,SW480 rereplic,HT1080 IDH1KD tx,KB-V1 cytotox,MCF10A rereplic,HT1080NT lethal,KB-3-1 cytotox
Cc1ccc(Cl)cc1NC(=O)CNC(=O)N1CC(=O)Nc2ccccc21,29.1µM*,0.0%,i,-1.2%,-3.6%,i
COc1ccccc1Nc1cc2cc(Br)ccc2c(=O)[nH]1,?,?,?,20.6µM*,-27.2%,7.31µM*
C=C[C@@H](c1ccccc1)[C@](C)(O)C(=O)O,.,7.3%,i,.,1.5%,i
Cc1ccc(C)c(C(=O)N(Cc2nc(-c3ccc(Cl)cc3)no2)C(C)C)c1,2.3%,-18.0%,i,23.1µM*,-0.2%,i
CCOC(=O)c1ccc(NC(=O)N2CCN(S(C)(=O)=O)CC2)cc1,9.3%,0.0%,?,-6.7%,14.1%,i
COc1ccc(-c2cc(C#N)nc(Cl)n2)cc1,24.1%,9.2µM*,i,?,7.31µM*,i
Cc1ccc2nc(SCCC#N)nc(C)c2c1,-3.0%[9.22 µM],5.9%,i,3.4%,-3.8%,i
Clc1nnc2ccc(-c3ccccc3)nn12,1.3%,17.3%,16.4µM*,27.2%,17.3%,23.1µM*
CCc1cccc2[nH]c3cc([N+](=O)[O-])ccc3c12,6.5%,-22.4%,13µM*,26.0%,-11.4%,?
CCc1nc(SCc2ccccn2)[nH]c(=O)c1C,6.7%,-0.2%,i,-4.8%,12.8%,i
C/C(=N\NC(=S)Nc1ccc(F)cc1)C1CC1,1.5%,11.2µM*,i,3.1%,8.91µM*,i
Cc1cccc(C)c1NS(=O)(=O)c1c(C)[nH]c(=O)[nH]c1=O,-3.0%,-3.3%,i,-180.9%[0.0737 µM],-7.3%,i
COc1ccccc1-c1cc(C(F)(F)F)nc(NCc2cccs2)n1,8.2%,7.2%,20.6µM*,?,-0.8%,i
c1coc(CSCc2cn3cccnc3n2)c1,-14.3%,8.8%,i,-1.4%,14.4%,i
Oc1ccc(Cl)cc1CNc1ccc(Br)cn1,?,-14.8%,i,?,-0.4%,?
